We go through 15 compounds from PubChem BioAssay (NCATS).

Values joined by “and” are separate entries in the source; they are usually repeats but may differ in a detail not shown here. Equal values may be shown once. Inconclusive results are not listed. Active and inactive are the calls of the source. Unless noted, the call rests on the fitted dose curve.

The target in test [1] is Ubiquitin carboxyl-terminal hydrolase 1 (Homo sapiens) (UniProt O94782). The test is described as follows: Inhibitors of USP1/UAF1: Pilot qHTS (AID 504865; active means well fitted inhibition curve with a large enough effect;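 further: rhodamine fluorescence freed from ubiquitin-rhodamine substrate followed over time; top concentration of the series differs between compounds; on the % scale 0 is the no-effect control and ±100 the full control effect; nearly all actives have a fitted effect of over 35% in size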). The method, boiled down:
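Enzyme-free wells gave the negative control, while test wells held 1nM USP1/UAF1 preincubated with compound for 15 min at room temperature. Ub-Rho at 150nM final started the reaction, and fluorescence at 480/540 nm was recorded kinetically.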
On the technique in general: qHTS replaces the single test concentration by a dilution series.

Test [2] has as its target DNA dC->dU-editing enzyme APOBEC-3G (Homo sapiens) (UniProt Q9HC16). Description: qHTS for inhibitors of Vif-A3G interactions: Validation (AID 588379; active means well fitted inhibition curve with a large enough effect; further: 0% is about no effect). The method, boiled down: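 HeLa cells stably expressing Vif and A3G-eYFP, 700 cells/well, incubated overnight at 37 deg C, then exposed to compound overnight at 37 deg C. Inhibition of Vif-mediated degradation read as increased yellow fluorescence (Ex 488/Em 500-530) by laser-scanning cytometry.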

Test [3] concerns the target Estrogen receptor (Homo sapiens) (UniProt P03372). The test is described as follows: qHTS assay for small molecule antagonists of estrogen receptor alpha signaling (AID 588513; active means well fitted curve in the direction sought with a large enough effect in the signal ratio, with a control signal flat, not every such curve was filed as active; the % refers to the signal ratio; further: on the % scale 0 is the no-effect control and ±100 the full control effect). Summed up: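 Antagonist-mode qHTS in ER-alpha-UAS-bla HEK 293 cells: compound titration, 0.5nM estradiol for 18 h, CCF4 fluorescence, Hill-derived IC50.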
For test [4] the target is unchanged. Description: qHTS assay for small molecule agonists of estrogen receptor alpha signaling (AID 588514). Further: nearly all actives have a fitted effect of over 70% in size. Further: potency means the concentration at half of the fitted maximal effect.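 On activation: 0% = vehicle only and 100% = reference agonist.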 Summed up:
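ER-alpha-UAS-bla GripTite HEK 293 cells in medium with 2% charcoal/dextran-treated FBS were treated with compound titrations at 37 C for 18 hrs; beta-lactamase reporter read by CCF4 fluorescence after 2 hrs at RT.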

Test [5] deals with Glucocorticoid receptor (Homo sapiens) (UniProt P04150). Description: qHTS assay for small molecule agonists of glucocorticoid receptor signaling (AID 588532; active means well fitted curve in the direction sought with a large enough effect in the signal ratio, with a control signal flat; the % refers to the signal ratio;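 further: 100% = dexamethasone at 0.1 µM and 0% = DMSO only wells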). Conditions: HeLa MMTV-bla, beta-lactamase ratio, agonist, 18 h; stronger effect = higher value; percent of dexamethasone control, DMSO zero. Summed up: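 Stimulation of a glucocorticoid response element-driven beta-lactamase gene was measured in HeLa cells. Responses were scaled between DMSO basal and 0.1 uM dexamethasone, then fitted for half-maximal stimulation.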

For test [6] the target is unchanged. The test is described as follows: qHTS assay for small molecule antagonists of glucocorticoid receptor signaling (AID 588533; active means well fitted inhibition curve with a large enough effect in the signal ratio, with a control signal flat, not every such curve was filed as active; the % refers to the signal ratio;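 further: cells stimulated with 2 nM dexamethasone as agonist; on the % scale 0 is the no-effect control and ±100 the full control effect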). Summed up:
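Antagonist-mode qHTS: compound titrations added to GRE-bla HeLa cells, then dexamethasone 2 nM final; 18 h, 37 C. CCF4 FRET fluorescence normalized to dexamethasone and DMSO; IC50 from Hill fit.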

Test [7] has as its target Vitamin D3 receptor (Homo sapiens) (UniProt P11473). Description: qHTS assay for small molecule antagonists of vitamin D receptor signaling (AID 588541).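 Further: receptor activated by calcitriol during compound treatment; series mostly up to about 77 µM; on the % scale 0 is the no-effect control and ±100 the full control effect.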 The method, boiled down: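 VDR-UAS-bla HEK293T cells (2000/well, 2% charcoal-stripped FBS) were treated with titrated compounds plus 1-alpha,25-dihydroxyvitamin D3 (50 nM or 3 nM final) for 16 h at 37 C. CCF4 beta-lactamase fluorescence was read; Hill fits gave IC50.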

Test [8] has the same target. The test is described as follows: qHTS assay for small molecule agonists of vitamin D receptor signaling (AID 588543).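 Further: 0% = DMSO basal and 100% = reference agonist control.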 Summed up:
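Measured: β-lactamase reporter activity (CCF4, 405 nm excitation, 460/530 nm emission) in HEK293T VDR-UAS-bla cells after 16 h compound exposure at 37 °C. Normalization against 50 nM 1α,25-dihydroxyvitamin D3 and DMSO; Hill-fit EC50.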

Test [9] can be described thus: qHTS assay for small molecule agonists of retinoid X receptor alpha signaling (AID 588544).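 On activation: 0% = DMSO basal wells and 100% = reference agonist.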 As to conditions: HEK293T RXRa-UAS-bla, beta-lactamase reporter, 18 h; 530 nm emission.
The target in test [10] is Peroxisome proliferator-activated receptor gamma (Homo sapiens) (UniProt P37231). The test is described as follows: qHTS assay for small molecule agonists of peroxisome proliferator-activated receptor gamma signaling (AID 588536; active means well fitted curve in the direction sought with a large enough effect in the signal ratio, with a control signal flat, not every such curve was filed as active; the % refers to the signal ratio;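 further: 0% = DMSO basal wells and 100% = rosiglitazone at 2 µM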). The method, boiled down: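 Test agents, titrated, stimulated HEK293 UAS-bla cells overnight (16 h, 37 C). Substrate CCF4 was then added for two hours at room temperature before fluorescence reading.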

Test [11] has the same target. The test is described as follows: qHTS assay for small molecule antagonists of peroxisome proliferator-activated receptor gamma signaling (AID 588537; active means well fitted inhibition curve with a large enough effect in the signal ratio, with a control signal flat, not every such curve was filed as active; the % refers to the signal ratio;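 further: reporter cells co-stimulated with 50 nM rosiglitazone agonist during compound treatment; % of control where 0% means no effect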). The method, boiled down:
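PPAR-gamma-UAS-bla HEK293 cells (3000/well, 1% charcoal/dextran-stripped FBS) were preincubated 6-6.5 h at 37 C, given titrated compounds, then stimulated with 50 nM rosiglitazone for 16 h. Beta-lactamase activity was read with CCF4 dye; IC50 came from Hill fits.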

Test [12] in a line: qHTS assay for small molecule antagonists of peroxisome proliferator-activated receptor delta signaling (AID 588535; active means well fitted inhibition curve with a large enough effect in the signal ratio, with a control signal flat, not every such curve was filed as active; the % refers to the signal ratio;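 on max response: cells co-treated with a PPAR-delta agonist as stimulator during compound exposure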). Conditions: HEK293T PPARd-UAS-bla, beta-lactamase FRET ratio, 18 h; 460 nm channel. The method, boiled down:
(§1)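 GeneBLAzer PPAR-delta-UAS-bla HEK293T cells in medium with 2% charcoal/dextran FBS were preincubated 5 hrs at 37 C, then given compounds, incubated 18 hrs at 37 C, and read by CCF4 beta-lactamase fluorescence; IC50 from Hill fits.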

Test [13] concerns the target Peroxisome proliferator-activated receptor delta (Homo sapiens) (UniProt Q03181). The description is as above. The method, boiled down:
as §1

The target in test [14] is Androgen receptor (Homo sapiens) (UniProt P10275). Description: qHTS assay for small molecule agonists of androgen receptor signaling (AID 588515; active means well fitted curve in the direction sought with a large enough effect in the signal ratio, with a control signal flat; the % refers to the signal ratio; further: on the % scale 0 is the no-effect control and ±100 the full control effect). As to conditions: AR-UAS-bla HEK293, beta-lactamase ratio, agonist 16 h; stronger effect = higher value. Summed up:
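EC50 and efficacy came from Hill fits of titrations (up to 92 uM) normalized to 30 nM R1881 as 100% and DMSO as 0%. Compound exposure was 16 h at 37 C on AR-UAS-bla HEK293 cells, with a 405/460/530 nm CCF4 fluorescence read.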

The target is the same in test [15]. The test is described as follows: qHTS assay for small molecule antagonists of androgen receptor signaling (AID 588516; active means well fitted curve in the direction sought with a large enough effect in the signal ratio, with a control signal flat, not every such curve was filed as active; the % refers to the signal ratio; further: on the % scale 0 is the no-effect control and ±100 the full control effect). The method, boiled down:
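Compounds tested in titration against 10 nM R1881 in AR-responsive bla reporter HEK 293 cells; CCF4 fluorescence (460/530 nm) after 16 h exposure gave IC50 and efficacy.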

In test [16] the target is Retinoic acid receptor RXR-alpha (Homo sapiens) (UniProt P19793). The test is described as follows: qHTS assay for small molecule agonists of retinoid X receptor alpha signaling (AID 588544).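 On activation: 0% = DMSO basal wells and 100% = reference agonist.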
Test [17] addresses Bile acid receptor (Homo sapiens) (UniProt Q96RI1). The test is described as follows: qHTS assay for small molecule antagonists of farnesoid X receptor signaling (AID 588526). Further: on the % scale 0 is the no-effect control and ±100 the full control effect. The method, boiled down: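 Concentration-response titrations were fitted to the Hill equation for half-maximal inhibition and maximal response, with data normalised to 50 uM chenodeoxycholic acid and DMSO control wells. Cells: FXR-UAS-bla HEK293T, dialyzed FBS.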

Ubiquitin carboxyl-terminal hydrolase 1 (Homo sapiens), sequence (O94782 whole entry, looked up): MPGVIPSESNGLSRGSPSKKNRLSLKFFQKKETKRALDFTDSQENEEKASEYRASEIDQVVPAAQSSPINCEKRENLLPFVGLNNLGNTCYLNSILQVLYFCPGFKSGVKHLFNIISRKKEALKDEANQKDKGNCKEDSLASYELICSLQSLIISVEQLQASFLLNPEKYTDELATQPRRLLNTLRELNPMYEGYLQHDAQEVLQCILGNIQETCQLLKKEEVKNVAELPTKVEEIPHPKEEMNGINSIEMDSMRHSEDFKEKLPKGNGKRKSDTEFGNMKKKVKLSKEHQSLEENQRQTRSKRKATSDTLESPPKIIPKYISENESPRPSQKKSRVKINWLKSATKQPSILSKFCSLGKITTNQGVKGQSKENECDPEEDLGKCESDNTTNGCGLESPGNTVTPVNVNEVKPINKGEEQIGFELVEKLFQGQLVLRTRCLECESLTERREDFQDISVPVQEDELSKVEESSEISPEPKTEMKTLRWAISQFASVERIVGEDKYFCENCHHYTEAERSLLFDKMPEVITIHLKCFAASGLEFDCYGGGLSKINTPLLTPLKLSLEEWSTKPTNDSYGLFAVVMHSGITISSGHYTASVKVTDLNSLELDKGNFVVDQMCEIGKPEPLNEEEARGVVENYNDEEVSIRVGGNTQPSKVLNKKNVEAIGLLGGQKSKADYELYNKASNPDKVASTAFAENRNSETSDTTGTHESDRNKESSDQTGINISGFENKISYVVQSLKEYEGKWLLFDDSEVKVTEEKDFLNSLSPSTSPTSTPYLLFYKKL
Vitamin D3 receptor (Homo sapiens), sequence (P11473 whole entry, looked up): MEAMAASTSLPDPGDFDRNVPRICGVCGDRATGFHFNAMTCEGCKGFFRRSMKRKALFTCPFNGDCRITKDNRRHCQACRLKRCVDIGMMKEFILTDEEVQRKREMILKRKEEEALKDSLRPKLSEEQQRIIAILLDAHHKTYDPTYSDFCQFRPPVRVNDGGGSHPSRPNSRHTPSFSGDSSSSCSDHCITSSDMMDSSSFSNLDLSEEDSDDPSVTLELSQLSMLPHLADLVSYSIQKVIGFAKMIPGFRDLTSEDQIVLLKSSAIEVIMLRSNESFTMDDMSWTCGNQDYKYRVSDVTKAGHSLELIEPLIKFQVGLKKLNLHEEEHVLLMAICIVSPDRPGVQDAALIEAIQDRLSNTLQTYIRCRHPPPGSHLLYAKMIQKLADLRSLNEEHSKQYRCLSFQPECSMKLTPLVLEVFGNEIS
Bile acid receptor (Homo sapiens), sequence (Q96RI1 whole entry, looked up): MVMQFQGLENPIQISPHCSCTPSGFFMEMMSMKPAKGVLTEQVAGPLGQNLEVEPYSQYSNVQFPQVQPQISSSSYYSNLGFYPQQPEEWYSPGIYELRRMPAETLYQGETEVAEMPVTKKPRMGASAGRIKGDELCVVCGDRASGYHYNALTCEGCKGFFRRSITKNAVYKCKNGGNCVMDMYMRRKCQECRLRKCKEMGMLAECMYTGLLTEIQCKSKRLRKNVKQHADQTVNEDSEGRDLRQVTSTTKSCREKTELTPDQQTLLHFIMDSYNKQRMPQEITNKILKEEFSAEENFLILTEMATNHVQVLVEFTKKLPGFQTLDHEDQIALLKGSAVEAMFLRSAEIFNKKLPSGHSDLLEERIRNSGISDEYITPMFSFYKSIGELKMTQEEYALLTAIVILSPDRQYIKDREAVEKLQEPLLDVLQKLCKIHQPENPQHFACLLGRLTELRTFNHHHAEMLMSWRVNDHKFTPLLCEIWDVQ
Peroxisome proliferator-activated receptor gamma (Homo sapiens), sequence (P37231 whole entry, looked up): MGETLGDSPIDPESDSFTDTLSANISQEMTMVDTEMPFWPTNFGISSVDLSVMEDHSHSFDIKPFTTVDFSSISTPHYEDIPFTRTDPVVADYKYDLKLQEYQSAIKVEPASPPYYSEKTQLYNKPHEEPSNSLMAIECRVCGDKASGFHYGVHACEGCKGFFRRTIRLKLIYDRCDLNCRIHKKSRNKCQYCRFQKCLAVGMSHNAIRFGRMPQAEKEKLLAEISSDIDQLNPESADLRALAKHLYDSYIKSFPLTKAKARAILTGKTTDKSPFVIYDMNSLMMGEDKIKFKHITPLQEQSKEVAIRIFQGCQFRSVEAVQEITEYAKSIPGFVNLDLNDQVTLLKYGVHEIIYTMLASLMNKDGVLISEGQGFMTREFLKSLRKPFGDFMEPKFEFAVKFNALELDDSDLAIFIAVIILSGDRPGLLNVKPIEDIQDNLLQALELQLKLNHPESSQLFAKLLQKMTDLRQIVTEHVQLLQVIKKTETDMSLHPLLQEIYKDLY
Peroxisome proliferator-activated receptor delta (Homo sapiens), sequence (Q03181 whole entry, looked up): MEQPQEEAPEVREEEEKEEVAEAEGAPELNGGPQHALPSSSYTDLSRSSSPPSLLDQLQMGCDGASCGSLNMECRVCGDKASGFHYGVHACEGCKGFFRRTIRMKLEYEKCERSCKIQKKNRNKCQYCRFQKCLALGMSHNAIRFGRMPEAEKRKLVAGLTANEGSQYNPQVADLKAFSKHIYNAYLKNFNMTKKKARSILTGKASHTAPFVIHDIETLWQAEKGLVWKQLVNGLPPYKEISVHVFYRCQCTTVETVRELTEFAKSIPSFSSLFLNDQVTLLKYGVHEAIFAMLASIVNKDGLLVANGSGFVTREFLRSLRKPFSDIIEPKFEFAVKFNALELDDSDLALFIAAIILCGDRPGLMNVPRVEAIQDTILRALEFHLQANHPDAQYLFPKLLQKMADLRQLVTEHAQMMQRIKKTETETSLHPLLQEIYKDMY
Glucocorticoid receptor (Homo sapiens), sequence (P04150 whole entry, looked up): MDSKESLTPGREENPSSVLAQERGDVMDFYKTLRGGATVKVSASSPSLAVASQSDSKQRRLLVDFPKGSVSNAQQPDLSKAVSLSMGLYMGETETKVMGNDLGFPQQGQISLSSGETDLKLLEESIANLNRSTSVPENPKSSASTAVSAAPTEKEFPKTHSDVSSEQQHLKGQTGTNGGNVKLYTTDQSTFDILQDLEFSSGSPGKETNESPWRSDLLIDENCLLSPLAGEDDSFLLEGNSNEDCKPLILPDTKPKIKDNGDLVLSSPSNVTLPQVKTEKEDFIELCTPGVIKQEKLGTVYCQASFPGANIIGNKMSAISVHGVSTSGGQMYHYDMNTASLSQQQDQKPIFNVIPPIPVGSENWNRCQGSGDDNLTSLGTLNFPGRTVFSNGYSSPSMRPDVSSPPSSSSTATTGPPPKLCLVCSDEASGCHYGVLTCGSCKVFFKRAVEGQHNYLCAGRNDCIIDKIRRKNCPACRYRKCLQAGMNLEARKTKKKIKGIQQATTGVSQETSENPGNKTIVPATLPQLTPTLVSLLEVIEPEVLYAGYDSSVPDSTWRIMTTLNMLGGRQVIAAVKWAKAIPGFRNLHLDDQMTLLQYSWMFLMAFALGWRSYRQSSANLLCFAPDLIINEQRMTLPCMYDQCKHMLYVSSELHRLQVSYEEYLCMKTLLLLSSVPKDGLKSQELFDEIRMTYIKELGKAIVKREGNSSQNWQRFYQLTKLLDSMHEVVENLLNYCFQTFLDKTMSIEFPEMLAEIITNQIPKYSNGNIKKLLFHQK
Estrogen receptor (Homo sapiens), sequence (P03372 whole entry, looked up): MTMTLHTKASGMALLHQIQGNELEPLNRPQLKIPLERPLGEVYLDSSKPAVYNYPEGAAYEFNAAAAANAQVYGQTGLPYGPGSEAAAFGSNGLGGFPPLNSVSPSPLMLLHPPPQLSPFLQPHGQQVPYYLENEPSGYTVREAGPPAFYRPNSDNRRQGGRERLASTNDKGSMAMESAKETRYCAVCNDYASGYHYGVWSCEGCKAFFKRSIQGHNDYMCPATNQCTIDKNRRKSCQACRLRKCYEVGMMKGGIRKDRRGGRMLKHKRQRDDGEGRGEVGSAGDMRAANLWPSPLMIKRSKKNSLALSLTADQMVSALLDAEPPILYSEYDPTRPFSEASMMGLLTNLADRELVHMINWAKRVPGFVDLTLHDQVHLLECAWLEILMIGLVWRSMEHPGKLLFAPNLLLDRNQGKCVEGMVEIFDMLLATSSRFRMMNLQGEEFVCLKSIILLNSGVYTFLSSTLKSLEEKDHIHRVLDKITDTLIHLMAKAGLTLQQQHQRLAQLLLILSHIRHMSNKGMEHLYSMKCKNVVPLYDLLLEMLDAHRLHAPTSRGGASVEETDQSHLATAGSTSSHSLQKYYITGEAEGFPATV
Androgen receptor (Homo sapiens), sequence (P10275 whole entry, looked up): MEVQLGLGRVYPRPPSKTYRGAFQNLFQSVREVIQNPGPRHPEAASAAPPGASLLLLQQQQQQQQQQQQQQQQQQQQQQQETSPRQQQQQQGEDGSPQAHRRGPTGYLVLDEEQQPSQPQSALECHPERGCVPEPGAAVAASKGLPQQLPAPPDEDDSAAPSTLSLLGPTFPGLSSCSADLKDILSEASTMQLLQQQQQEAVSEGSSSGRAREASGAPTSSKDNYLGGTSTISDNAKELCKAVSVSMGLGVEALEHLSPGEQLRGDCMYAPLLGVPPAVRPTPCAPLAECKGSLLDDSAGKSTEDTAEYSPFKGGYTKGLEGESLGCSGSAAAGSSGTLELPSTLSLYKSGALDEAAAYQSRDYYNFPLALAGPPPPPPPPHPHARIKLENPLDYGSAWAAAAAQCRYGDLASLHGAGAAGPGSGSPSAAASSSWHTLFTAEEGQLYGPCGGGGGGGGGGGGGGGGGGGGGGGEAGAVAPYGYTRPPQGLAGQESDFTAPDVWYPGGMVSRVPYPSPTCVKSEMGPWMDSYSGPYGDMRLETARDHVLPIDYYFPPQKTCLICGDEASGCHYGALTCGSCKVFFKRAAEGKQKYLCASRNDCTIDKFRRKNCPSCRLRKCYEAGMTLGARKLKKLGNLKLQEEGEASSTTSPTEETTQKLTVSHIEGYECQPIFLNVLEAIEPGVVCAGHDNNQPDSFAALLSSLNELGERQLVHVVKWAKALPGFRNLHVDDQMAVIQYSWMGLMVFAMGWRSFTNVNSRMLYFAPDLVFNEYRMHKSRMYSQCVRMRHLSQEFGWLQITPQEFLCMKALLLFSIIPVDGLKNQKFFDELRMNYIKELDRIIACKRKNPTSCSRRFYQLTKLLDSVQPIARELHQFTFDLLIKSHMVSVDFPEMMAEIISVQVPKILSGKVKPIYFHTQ

As to `O=C(O)Cc1nn(Cc2ccc(Br)cc2F)c(=O)c2ccccc12`, the Potency result in test [1] is “inactive”. In addition, the outcome in test [2] was inactive.

As to `CCN(CC)C(=O)c1cccnc1`, in test [1], the Potency entry was “inactive”.

On to `O=C(NCCNCC(O)COc1ccc(O)cc1)N1CCOCC1` (stereo not given), for which the Potency entry in test [1] is “inactive”.

For the compound `C=C(C)C1CC=C(C)CC1` (stereo not given), the Potency entry in [1], in test [3], in test [4] and in [6] was “inactive” each time. In test [5], the activation is -1.86% (inactive) and -2.03% (inactive). The result in [7] and in test [8] was inactive. The max response in [9] stood at 2.14%.

For `OC[C@H]1O[C@@H]2O[C@H]3[C@H](O)[C@@H](O)[C@@H](O[C@H]4[C@H](O)[C@@H](O)[C@@H](O[C@H]5[C@H](O)[C@@H](O)[C@@H](O[C@H]6[C@H](O)[C@@H](O)[C@@H](O[C@H]7[C@H](O)[C@@H](O)[C@@H](O[C@H]1[C@H](O)[C@H]2O)O[C@@H]7CO)O[C@@H]6CO)O[C@@H]5CO)O[C@@H]4CO)O[C@@H]3CO`, the Potency entry in test [1], in test [3] and in test [6] was “inactive” throughout. Further, in test [4], the Potency is 11.2 µM (active). Also, the activation in test [5] is 3.77% (inactive) and 9.85% (inactive). The result in test [10], in test [11], in test [7] and in test [8] was inactive. In test [9], the max response was 1.28% and -5.56%.

With `CC1=CCC2CC1C2(C)C` (stereo not given), the Potency entry in [1], in test [3], in test [4] and in test [6] was “inactive” in each case. Besides, in [5], the activation is 3.24% (inactive). Moreover, the max response was -1.04% in test [12] and -0.211% in [9]. Further, the call in [13], in [10], in [11], in test [7] and in [8] was inactive.

Regarding `[O-][N+](=Nc1ccccc1)c1ccccc1`, the Potency result in test [1], in test [3], in [4] and in [6] was “inactive” in each case. For the same compound, the activation in test [5] was 3.15% (inactive). Moreover, the max response in test [12] is 22.2%; in test [9] it was -6.82%. Moreover, the outcome in test [13] and in test [10] was inactive.

Take `OCc1ccccc1`: the Potency result in test [1], in test [3], in test [4] and in [6] was “inactive” in each case. For the same compound, the activation in test [14] was -14.4% (inactive); in test [5], -0.651% (inactive). For the same compound, the result in test [15], in test [10], in [11], in [8] and in [16] was inactive. The max response in [9] is -12.3%.

Take `NCCO/C=C/[C@H](N)C(=O)O`: the Potency entry in test [1], in test [3], in test [4] and in test [6] was “inactive” in each case. The compound was called inactive in [17], in test [13], in test [10] and in test [11]. In test [5], the activation was -5.2% (inactive). In addition, the max response in [12] is -3.12%; in test [9], -3.57%.

Turning to `C[C@H](CCC(=O)O)[C@H]1CC[C@H]2[C@@H]3CC[C@@H]4C[C@H](O)CC[C@]4(C)[C@H]3C[C@H](O)[C@]12C`, the Potency result in test [1], in test [3] and in test [4] was “inactive” throughout. Besides, the call in test [17], in test [7] and in test [8] was inactive. Besides, the activation in test [5] is -6.09% (inactive).

Consider `O=[n+]1ccn([O-])c2ccccc21`, for which the Potency result in test [1] is “inactive”.

On to `O=C(O)CCCC/C=C(\c1ccccc1)c1cccnc1`, for which, in test [1], the Potency entry was “inactive”.

`N#Cc1ccc2c(c1)N(CCCN1CCC(O)CC1)c1ccccc1S2`: the Potency entry in test [1] was “inactive”.

With `O=P(O)(O)OP(=O)(O)O`, the Potency entry in [1] was “inactive”.

Consider `OCC(O)CO`, for which the Potency entry in [1], in [3], in test [4] and in [6] was “inactive” throughout. Also, the result in test [17], in [13], in test [10], in [11], in test [7] and in test [8] was inactive. Besides, the activation in test [5] is 2.41% (inactive) and -1.45% (inactive). Also, the max response in test [12] is -8.63%; in test [9] it was -13.7% and 0.479%.
